Source: PubChem BioAssay (National Center for Advancing Translational Sciences (NCATS))
Compounds with a hit are over-represented: about 1.7% of the library has one in this group of screens.
HEK293 tox: cytotoxicity counter-screen for GLP-1 receptor inverse agonists | 0.13% of 410,000 active | AID 624418 | HEK293 cAMP-luciferase reporter cells, luminescence, 24 h | Potency, µM (top dose mostly 38.3 µM), most hits filed as inhibitors;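 also: loss of luciferase light is scored as toxicity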
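Luminescence readout: signal drop marks cytotoxicity. Plated cells grew 12 h at 37 °C, 5% CO2, received 23 nL compound for 24 h, then got luciferase reagent, read after 12 min at RT.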
GLP-1R inv ag: acts as inverse agonist at human GLP-1 receptor. P43220. HEK293 GLP-1R CRE-luciferase, luminescence, 24 h; GLP-1R form is constitutively active. Potency, µM (series often up to 38.3 µM), hits mostly inhibitors. 1.6% of 410,000 active; also: nearly all actives have a fitted effect of over 55% in size
Target sequence (P43220 whole entry, looked up): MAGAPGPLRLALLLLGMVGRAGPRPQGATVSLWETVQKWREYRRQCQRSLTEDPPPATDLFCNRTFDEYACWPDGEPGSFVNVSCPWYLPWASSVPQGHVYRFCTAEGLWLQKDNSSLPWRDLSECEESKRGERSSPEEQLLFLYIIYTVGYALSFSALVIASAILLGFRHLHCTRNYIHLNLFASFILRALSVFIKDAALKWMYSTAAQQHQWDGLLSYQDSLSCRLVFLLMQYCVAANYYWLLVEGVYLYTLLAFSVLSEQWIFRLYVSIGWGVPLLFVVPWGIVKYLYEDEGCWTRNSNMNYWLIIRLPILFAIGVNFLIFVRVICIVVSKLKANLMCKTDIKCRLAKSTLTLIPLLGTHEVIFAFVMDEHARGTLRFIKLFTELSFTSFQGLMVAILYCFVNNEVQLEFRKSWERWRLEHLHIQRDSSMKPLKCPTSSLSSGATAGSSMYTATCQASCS
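Readout was luciferase luminescence, measured 12 min after detection reagent at room temperature. Beforehand, GLP-1R reporter HEK293 cells had sat 12 h, then received compounds for 24 hr at 37 deg C.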
GLP-1R agonist: activates the human GLP-1 receptor. P43220. HEK293 GLP-1R CRE-luciferase, luminescence, 4-6 h; cells express a hypersensitive GLP-1R form. Potency, µM (top dose mostly 45.6 µM), usual class: activators. 0.007% of 380,000 active. AID 624172
Large screens that a line does not name were inactive. Calls follow the shape of the dose curve; as a rule, active = well fitted curve in the direction sought with a large enough effect; inconclusive = small, poorly fitted or top-dose-only effect, or another doubt; inactive = no such curve, though single readings can be large; an effect the other way counts as inactive or inconclusive.

Oc1ccccc1/C=N/NC(=S)NC1CC2CC1C1C=CCC21 (stereo not drawn)	HEK293 tox 4.5µM, GLP-1R inv ag inconclusive
O=C1C2C3CCCC3=C3CCCC3C2C(=O)N1c1ccc(Cl)cc1 (stereo not drawn)	none
O=C(NCC(c1ccco1)S(=O)(=O)c1cccs1)c1ccc(C(F)(F)F)cc1 (stereo not drawn)	none (no result: GLP-1R agonist)
Cc1c(Br)c([N+](=O)[O-])nn1C(C)C(=O)N1CCCc2ccccc21 (stereo not drawn)	GLP-1R inv ag 10µM
Cc1nnc(NC(=O)c2ccc3ccccc3c2)o1	GLP-1R inv ag 11µM
Cc1ccc2c(c1)c1c(n2CC(O)Cn2ccnc2C)C(=O)CCC1 (stereo not drawn)	GLP-1R inv ag inconclusive
COc1ccc(Br)c(C(=O)OCC(=O)NC2CCCCCC2)c1	GLP-1R inv ag inconclusive
CCOc1ccc(C(C)=O)cc1COC(=O)CNC(=O)C12CC3CC(CC(C3)C1)C2	GLP-1R inv ag 3.55µM
Cc1cc2nnc(SCC(=O)NC3CCCCC3)n2c(N)n1	none
CN1CCN(NC(=O)c2cn(-c3ccccc3)nc2-c2cccc(Br)c2)CC1	HEK293 tox inconclusive, GLP-1R inv ag 3.2µM
COc1cccc(NC(=O)CN(C)C(=O)CCCc2nc3ccccc3c(=O)[nH]2)c1	none
COc1ccccc1C(=O)C1CCCN(C(=O)c2cccc(Cn3cccn3)c2)C1 (stereo not drawn)	none
CCCN1CCN(CCCNC(=S)Nc2ccc3nc(N4CCN(CC)CC4)cc(C)c3c2)CC1	HEK293 tox inconclusive, GLP-1R inv ag inconclusive
COc1ccc(CNC(=O)c2cc3c(=O)n(Cc4cccnc4)ccc3nc2C)cc1	none (no result: GLP-1R agonist)
Cc1cccc(CSC2=NCCN2S(=O)(=O)c2ccc(F)cc2)c1	GLP-1R inv ag inconclusive
CCOC(=O)N1CCN(C(=O)c2oc3ccc(S(=O)(=O)N4CCCCC4)cc3c2C)CC1	none
CN(C)CCCN(C(=O)c1ccc2c(c1)CCCC2)c1nc2ccc(Cl)cc2s1	GLP-1R inv ag 5.01µM
O=C(OCc1ccccc1)N(CCF)c1cn(Cc2ccccc2)c(=O)n(Cc2ccccc2)c1=O	GLP-1R inv ag 10µM
CCOC(=O)Nc1ccc2c(c1)C(=NNC(N)=S)c1ccccc1-2	HEK293 tox 4µM, GLP-1R inv ag inconclusive
Cc1cc(C(=O)COc2ccc3ccc(=O)oc3c2)c(C)n1C	none
S=c1[nH]nc(C2CCCCC2)n1/N=C/c1ccncc1	GLP-1R inv ag 1.78µM
Cc1c(C(=O)N2CCCCC2)oc2ccc(S(=O)(=O)N3CC(C)CC(C)C3)cc12 (stereo not drawn)	GLP-1R inv ag 8.9µM
CCc1c(-c2ccc(OC)cc2)ncn1Cc1cccc(-c2ccccc2)c1	GLP-1R inv ag inconclusive (no result: GLP-1R agonist)
Cc1nc2ncnn2c(C)c1CCC(=O)NCc1ccc(Cl)cc1	none
CCc1nc2c(OCc3cccc(OC)c3)cccn2c1N(C)C(=O)c1ccc(OC)cc1	none
CCn1c(=N)n(CC(O)COc2cccc(C)c2)c2ccccc21 (stereo not drawn)	none
COC(=O)c1ccc(/C=N/OCC(=O)NC2CCCC(C)C2C)cc1 (stereo not drawn)	GLP-1R inv ag inconclusive
O=C(NC12CC3CC(CC(C3)C1)C2)N1CCN(c2nc(-c3ccccc3)cs2)CC1	GLP-1R inv ag 3.16µM
Cc1ccc(Nc2c(-c3ccccc3O)nc3ncccn23)cc1	GLP-1R inv ag 10µM
C=CCn1c(NCc2ccccc2O)nc2ccccc21	GLP-1R inv ag inconclusive
Cc1ccc(-n2nc3c(N4CCC(C(=O)NC5CCCCC5)CC4)nnc(C)c3c2C)cc1	none (no result: GLP-1R agonist)
COc1cc(NC(=O)c2cnc(N)s2)cc(C(=O)Nc2cccc(C(F)(F)F)c2)c1	GLP-1R inv ag 13µM
CCOC(=O)C1CCCN(C(=O)c2cccc(OC(F)(F)F)c2)CC1 (stereo not drawn)	none
Cc1nn(Cc2c(F)c(F)c(F)c(F)c2F)c(C)c1NC(=O)c1ccc(COc2ccccc2Cl)o1	GLP-1R inv ag 10µM
COc1ccc(N2CCN(C(=S)NC(=O)c3cccs3)CC2)c([N+](=O)[O-])c1	HEK293 tox inconclusive, GLP-1R inv ag inconclusive
O=S(=O)(c1ccc2[nH]c3c(c2c1)CCCC3)N1CCCCC1	GLP-1R inv ag inconclusive
CCOC(=O)Nc1ccc2c(c1)C(=NO)c1ccccc1-2	GLP-1R inv ag inconclusive
Cc1nnc(SCC(=O)NC2CCCC2)n1C(C)C	none
CCC1CCCCN1C(=O)Cn1c(=O)cc(C(F)(F)F)c2c(C)nn(C)c21 (stereo not drawn)	GLP-1R inv ag 10µM (no result: GLP-1R agonist)
CCc1ccc(NC(=O)N(Cc2cn(CC)c3ccccc23)C2CCCCC2)cc1	none
CSc1ccc(/C=N/n2c(C3CCCCC3)n[nH]c2=S)cc1	GLP-1R inv ag inconclusive
Cc1c(OC(C)C(=O)N2C[C@H]3C[C@@H](C2)c2cccc(=O)n2C3)ccc2c3c(c(=O)oc12)CCCC3 (stereo partly drawn)	none
Cc1cc(NC(=O)CSc2nnc(C)n2C)no1	none
COc1ccc(NC2CCCN(C(=O)c3ccc4[nH]c(C)c(C)c4c3)C2)cc1 (stereo not drawn)	none
CCOP(=O)(OCC)C(NC(=O)Nc1cccc(Cl)c1)c1ccccc1 (stereo not drawn)	GLP-1R inv ag 7.94µM
COc1ccc(C2C(C#N)=C(N)N(Nc3ccccc3)C3=C2C(=O)CC(C)(C)C3)cc1C (stereo not drawn)	GLP-1R inv ag inconclusive
CC(C)(C)NCC(O)COc1cccc2c1CC(O)C(O)C2 (stereo not drawn)	none
CCOc1cc(N2CCOCC2)c(OCC)cc1NC(=O)CC12CC3CC(CC(C3)C1)C2	GLP-1R inv ag 1µM
Cc1c(CCO)c(=O)[nH]n1S(=O)(=O)c1ccc([N+](=O)[O-])cc1	none
N#CCCN(NC(=O)OCc1ccccc1)C(=O)OCc1ccccc1	none
CCCCCC1CC(=O)N(Cc2ccccc2)C(=O)N1 (stereo not drawn)	none
